# Laboratory results as given in PubChem BioAssay AID2685 (National Center for Advancing Translational Sciences (NCATS), 2010).
# About 2,100 (0.66%) of roughly 320,000 compounds were called active. Not shown: some 53% with an inconclusive outcome. The call rests on the fitted dose curve; in most records, active means well fitted inhibition curve with a large enough effect in the signal ratio, with a control signal flat (not every such curve was filed as active); inconclusive means small, poorly fitted or top-dose-only effect, or effect the other way, or a change in a side signal; inactive means flat fitted curve, though single readings scatter; the % refers to the signal ratio. Shown is part of a subset that was picked to be rich in actives.
# Test: qHTS Assay for Lipid Storage Modulators in Drosophila S3 Cells;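 on cell number change: cells counted by Cell Tracker Red CMTPX staining in the red channel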; on lipid storage change, negative = inhibition: on the % scale 0 is the no-effect control and ±100 the full control effect
# Conditions: BODIPY lipid droplet fluorescence, 18-24 h, cells fed with added oleic acid; cell number change: measured here: cell count max response; series mostly up to 46.1 µM; lipid storage change, negative = inhibition: at the top concentration
# Summary of the method: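 Drosophila S3 cells loaded with oleic acid (400 uM, as added) and compounds at several concentrations; lipid droplets imaged by 488-nm laser-scanning cytometry, 500–530 nm intensity and object ratio to cell channel. Percent activity normalized to 20 uM Triacsin C.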
# Potency means the concentration at half of the fitted maximal effect.
Structure (SMILES),Potency,cell number change,"lipid storage change, negative = inhibition",outcome
CCc1ccc(NC(=O)[C@H](Cc2ccccc2)NC(=O)C2CCN(C(=O)[C@@H](N)CC(C)C)CC2)cc1,,18%,-9.52% (inactive),
COc1ccc(C(=O)Nc2cnc(NC(=O)c3cccs3)cc2C)cc1,,-9.21%,25.6% (inactive),
COc1ccc(NC(=O)C2CSC(C)(C)N2C=O)cc1 (stereo unspecified),,7.51%,,inactive
CC(C)CC(=O)NC(c1ccccc1)c1c(O)ccc2ccccc12 (stereo unspecified),,-6.8%,27% (inactive),
O=C(C1=C[C@@H](C2CC2)C[C@@H](OCc2ccc(CO)cc2)O1)N1CCOCC1,,-6.29%,17.1% (inactive),
COc1ccc(NC(=O)CSCc2cc(=O)n3c(C)csc3n2)cc1,,4.18%,,inactive
Clc1ccc(Cn2ncc3c(N4CCCC4)ncnc32)cc1,,-16%,,inactive
CC(=O)NCc1cc(-c2ccc(Cl)cc2)no1,,-2.06%,0.337% [at 9.22 µM] (inactive),
CC(=O)c1nn(-c2ccc(Cl)cc2)c(=O)[nH]c1=O,,,,inactive
CCOC(=O)c1c(SCC(=O)Nc2nc(C)cs2)nc(=O)[nH]c1C,13 µM (active),11.9%,,
O=C(NCCc1cnn(-c2ccccc2)c1)c1cc(COc2c(F)cccc2F)on1,,0.269%,15.2% (inactive),
CC(C)(C)NC(=O)c1cc(-c2ccccc2)n[nH]1,,,4.25% (inactive),
CCOC(=O)C(NC(=O)NC1CCCCC1)(c1ccccc1)C(F)(F)F (stereo unspecified),7.31 µM (active),-7.07%,,
CC(C)(C)OC(=O)[C@H](Cc1ccccc1)NC(=O)c1[nH]cnc1C(=O)Nc1ccc(Cl)cc1,,-19.3%,-47.5% (inactive),
CC(=O)Nc1ccc(S(=O)(=O)N(C)CC(=O)OCC(=O)N2CCc3ccccc32)cc1,20.6 µM (active),-7.07%,,
O=C(O)c1ccc(NC2=C(N3CCOCC3)C(=O)c3ccccc3C2=O)cc1,,-2.96%,-9.76% (inactive),
CCC(C)(C)n1nnnc1C(c1ccccc1)N1CCN(C2CCCC2)CC1 (stereo unspecified),,-10.2%,-1.77% (inactive),
Cc1c(OC(C)C(=O)NCc2ccccn2)ccc2c3c(c(=O)oc12)CCC3 (stereo unspecified),11.6 µM (active),-27.2%,,
O=C(O)c1ccc(N=Nc2c(O)[nH]c3ccc(Br)cc23)cc1,,13.1%,-23.1% (inactive),
CN1CCN(S(=O)(=O)c2cccc(C(=O)Nc3cc(C(F)(F)F)ccc3N3CCCC3)c2)CC1,,1.88%,15.5% (inactive),
Cc1cccn2c(CN3CCCC(c4ccccc4)C3)c(C(=O)N3CCOCC3)nc12 (stereo unspecified),,-15.3%,-8.42% (inactive),
COc1ccc(S(=O)(=O)N2CCN(c3ccccn3)CC2)c(OC)c1,,-13%,-23.1% (inactive),
N=c1c(C(=O)NCCN2CCOCC2)cc2c(=O)n3ccccc3nc2n1CCCN1CCOCC1,7.31 µM (active),8.12%,,

Structure (SMILES),Potency,cell number change,"lipid storage change, negative = inhibition",outcome
COc1ccc(CNc2oc(-c3cccc4ccccc34)nc2C#N)cc1,,-5.87%,-4.38% (inactive),
CC(=O)C1=C(O)C(=O)N(Cc2ccccc2)C1c1ccc(F)cc1 (stereo unspecified),,-7.48%,11.4% (inactive),
Cc1ccc(-n2ncc(C(=O)O)c2C2CCN(C(=O)OC(C)(C)C)CC2)cc1,,-23.6%,1.24% (inactive),
Cc1cccc(-n2c(=S)[nH]c3nc4c(cc3c2=O)COC(C)(C)C4)c1,,18.9%,-10.4% (inactive),
Cn1c(SCc2ccc(Br)cc2)nc2ccccc2c1=O,,-15.2%,,inactive
CS(=O)(=O)N1CCC(C(=O)Nc2ccc(Cl)c(Cl)c2)CC1,,-6.77%,17.7% (inactive),
CCOC(=O)COc1ccccc1C1Nc2ccccc2C(=O)N1c1cccc(Cl)c1 (stereo unspecified),,2.87%,-10% (inactive),
CCn1c(=NC(=O)c2ccc(S(=O)(=O)N3CCOCC3)cc2)sc2cccc(OC)c21,16.4 µM (active),4.06%,,
Cc1cccc(Oc2ncnc(N)c2[N+](=O)[O-])c1C,,1.6%,-2.92% (inactive),
Cc1cc(NS(=O)(=O)c2ccc3c(c2)OCCO3)no1,,5.55%,5.36% (inactive),
CC(C)(C)NC(=O)NC12CC3CC(CC(C3)C1)C2,,0.331%,7.75% (inactive),
NS(=O)(=O)c1ccc(CCNC(=O)CSc2ccc3ccccc3c2)cc1,,,2.99% (inactive),
CCc1cccc(NC(=O)NC(=O)Cn2nnc(C(=O)OC)c2C(=O)OC)c1,,1.8%,23.6% (inactive),
O=C(CSc1ncnc2c1nnn2Cc1ccc(F)cc1)NC1CCCCC1,20.6 µM (active),-16.3%,,
CN(C)c1ccc(/C=N/NC(=O)c2ccc(CN3C(=O)c4cccc5cccc3c45)cc2)cc1,,10.4%,13% (inactive),
COc1ccc(CCNC(=O)c2ccco2)cc1OC,,10.7%,5.81% (inactive),
COC(=O)NC1CCC(NC(=O)OC)CC1 (stereo unspecified),,-8.14%,0.668% (inactive),
CC(C)Oc1cccc(C(=O)C2CCCN(C(=O)c3ccsc3)C2)c1 (stereo unspecified),18.4 µM (active),-18.6%,,
CCC(=O)Nc1nc(C)c(-c2csc(Nc3cccc(O)c3)n2)s1,29.1 µM (active),-27%,,
CCOC(=O)N1CCN(C(=O)CCSc2ccc(Cl)cc2)CC1,,-8.05%,1.95% (inactive),
CCOC(=O)Nc1cc2c(C)cc(=O)oc2cc1C,,12.9%,38.2% (inactive),
CC(C)Cn1c(CCNC(=O)c2ccco2)nc2ccccc21,3.66 µM (active),,,
